Gal4-VP16 FLuc – Gal4-VP16 reporter inhibition counter-screen | 3.5% of 310,000 active | Potency, µM (highest dose often 53.6 µM), inactives show at the top dose activity, negative = inhibition, hits mostly inhibitors | Drosophila S2 Gal4-VP16 UAS-luciferase, luminescence, 20 h;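 further: Gal4-VP16 expression switched on by copper sulfate through the metallothionein promoter; potency means the concentration at half of the fitted maximal effect; on the % scale 0 is the no-effect control and ±100 the full control effect; nearly all actives have a fitted effect of over 50% in size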
RORgamma inh – blocks mouse ROR gamma transcriptional activity; P51450; Drosophila S2 Gal4-RORgamma UAS-luciferase reporter, 20 h; Potency, µM (highest dose often 53.6 µM), for the others: at the top dose activity change, negative = inhibition, hits mostly inhibitors; 5.4% of 310,000 active; AID 2551; further: potency means the concentration at half of the fitted maximal effect; on the % scale 0 is the no-effect control and ±100 the full control effect; nearly all actives have a fitted effect of over 60% in size
Target sequence (P51450 whole entry, looked up, the tested form may be a part): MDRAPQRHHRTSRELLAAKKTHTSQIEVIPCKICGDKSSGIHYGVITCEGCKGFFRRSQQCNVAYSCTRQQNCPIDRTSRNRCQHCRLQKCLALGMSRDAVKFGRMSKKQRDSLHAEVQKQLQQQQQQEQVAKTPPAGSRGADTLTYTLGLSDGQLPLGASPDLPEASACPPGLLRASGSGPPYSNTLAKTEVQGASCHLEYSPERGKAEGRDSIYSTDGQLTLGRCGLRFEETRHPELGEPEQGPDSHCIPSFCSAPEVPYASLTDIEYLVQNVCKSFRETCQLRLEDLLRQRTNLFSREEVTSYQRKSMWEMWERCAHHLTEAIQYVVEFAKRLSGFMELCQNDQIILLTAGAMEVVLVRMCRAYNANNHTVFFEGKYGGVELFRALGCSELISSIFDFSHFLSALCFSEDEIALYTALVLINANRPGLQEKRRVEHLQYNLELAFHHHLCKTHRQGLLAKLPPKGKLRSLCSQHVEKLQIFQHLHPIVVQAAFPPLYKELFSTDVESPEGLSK
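Luciferase reporter read in Schneider cells carrying Gal4-RORγ (mouse) and UAS-Photinus luciferase; cells given compound 1 h before 700 uM copper sulfate induction, then incubated 20 h at ambient temperature.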
BRCA1 expr up – BRCA1 expression activation | MCF7-BRCA1-FFLuc reporter, luminescence, 48 h; response scale: scaled: vehicle 0%, 10 µM genistein 100% | Potency, µM (doses to about 46.1 µM), for inactives: top-dose activation, hits mostly activators | 1.1% of 380,000 active; further: potency means the concentration at half of the fitted maximal effect; nearly all actives have a fitted effect of over 80% in size
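Reporter cells (MCF7, BRCA1 promoter-firefly luciferase) received library compounds across a concentration series for 48 h. End-point luminescence was measured and concentration-effect curves derived after normalization.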
Giardia kill – Giardia lamblia killing. 0.15% of 340,000 active. Giardia lamblia trophozoite viability. activity change, % at 7.66 µM, hits read low; in the data active means activity change below about -80%; inconclusive means between about -30% and that limit;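 further: parasites exposed to compound for two days anaerobically before the ATP read; on the % scale 0 is the no-effect control and ±100 the full control effect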
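Giardia trophozoites, 100 cells per well, were exposed to compounds for 48 hrs at 37 deg C under anaerobic conditions; viability was then read as ATP content by bioluminescence after 15-30 min at room temperature.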
p53 reactivator – restores transcriptional activity of mutant p53 | 0.063% of 320,000 active | H1299 p53-A138V BP100-luciferase reporter, luminescence, 24 h | Potency, µM (titrated, usually from 92.2 µM), inactives show at the top dose activity change, positive = activation, most hits filed as activators; further: potency means the concentration at half of the fitted maximal effect; % of control where 0% means no effect; nearly all actives have a fitted effect of over 45% in size
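H1299 (p53-null), stable ts p53-A138V + BP100-Luc; 1000 cells/well, Opti-MEM/10% FBS; cpd 4 pt, 1:5; 24 h, 37 deg C, 5% CO2; detection reagent 10 min RT; luminescence.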
ELG1 repair inh – inhibitors of ELG1-dependent DNA repair in HEK293T cells; 2.3% of 330,000 active; Potency, µM (doses to about 46.1 µM), inactives show top-dose activity change, negative = inhibition, actives largely listed as inhibitors; AID 504467; HEK293T ELG1-luciferase reporter, luminescence, 16 h; DNA damage induced by 5-fluorouridine; further: potency means the concentration at half of the fitted maximal effect; on the % scale 0 is the no-effect control and ±100 the full control effect; nearly all actives have a fitted effect of over 55% in size
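5-Fluorouridine DNA damage + compound/DMSO, 2,000 cells/well, 16 h, 37 °C/5% CO2. ONE-Glo, 30 min RT, luminescence. Readout = decrease in reporter signal.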
Starred values were filed as active, the others as inactive; ? = inconclusive; nt = no result given; ! = a repeat was not active; [ ] = another dose, or the depositor's remark. Sampled rows, rich in hits. Any-hit rate of the full collection: about 7.6%. Unless noted, the call rests on the fitted dose curve; in most records, active means well fitted curve in the direction sought with a large enough effect; inconclusive means small, poorly fitted or top-dose-only effect, or another doubt; inactive means no such curve, though single readings can be large; an effect the other way counts as inactive or inconclusive.

SMILES	Gal4-VP16 FLuc	RORgamma inh	BRCA1 expr up	Giardia kill	p53 reactivator	ELG1 repair inh
O=c1[nH]c2ccccc2nc1/C=C/c1ccccc1	-8.2%	-1.5%	3.98µM*	?	8.3%	?
Cc1ccccc1-n1c(C)n[nH]c1=S	-5.3%	?	4.5%	-5.4	-4.9%	1.5%
CC(C)(C)Nc1nc(Cl)nc(Nc2ccccc2)n1	-6.3%	?	11.2µM*	0.3	?	?
Cc1cc(C)nc(NC(=NCCc2c[nH]c3ccccc23)NC(=O)C(C)(C)C)n1	?	7.08µM*	-21.7%	8.8	-0.5%	?
COc1ccc(CNC(=O)CSc2nnc3c(Cl)cc(C(F)(F)F)cn23)cc1OC	-14.8%	11.2%	-8.1%	1.3	-7.5%	11.6%
S=c1[nH]nc(-c2ccc(Cl)cc2Cl)n1Cc1ccccc1	5.62µM*	2.82µM*	-21.5%	-6.6	-4.5%	2.0%
CNC(=S)N/N=C/c1c(C)nn(-c2ccccc2)c1Cl	0.891µM*	?	63.3%	-4.8	2.0%	?
O=C1CSC(c2cccnc2)N1CCc1ccccn1 (stereo not drawn)	11.2µM*	?	-2.3%	-21.7	-1.9%	?
CCn1c(C)nc2cc(C(=O)NNC(=S)Nc3ccc(Cl)cc3Cl)ccc21	?	0.3%	1.1%	9.0	-4.1%	28.6%
CCOC(=O)/C=C1\NC(C)(C)Cc2cc(OC)c(OC)cc21	0.8%	-1.2%	7.3%	-8.1	5.9%	6.0%
CC(=O)c1c(C)n([O-])c2cc(C)ccc2[n+]1=O	2.3%	-8.5%[10 µM]	6.0%	-103.5*	-0.7%	-3.0%
S=c1[nH]nc(-c2ccncc2)n1/N=C/c1cn(-c2ccccc2)nc1-c1ccccc1	0.7%	-9.6%	12.6µM*	-3.7	-2.7%	-3.7%
O=[N+]([O-])c1ccc(N2CCN(C(=S)Nc3ccc(F)cc3)CC2)cc1	?	?	-26.5%	1.8	-4.6%	?
O=C(NC1CCc2ccccc21)c1cc(COc2c(F)cccc2F)on1 (stereo not drawn)	21.2%	33.6%	30.0%	25.6	11.1%	4.3%
CCCCNc1nnc(SCC(=O)N2CCN(S(=O)(=O)c3ccc4ccccc4c3)CC2)s1	5.7%	16.8%	-38.6%	0.2	-0.4%	23.1µM*
O=C(CN(c1cccc(Br)c1)S(=O)(=O)c1ccccc1)N/N=C/c1cc([N+](=O)[O-])ccc1O	nt	nt	-63.2%	-11.3	nt	nt
CCCCCOc1ccccc1C(=O)NCCCCCC(=O)O	2.2%	8.0%	0.0%	5.6	0.3%	-3.2%
O=C(COC(=O)c1cc(NS(=O)(=O)c2cccs2)ccc1O)Nc1ccc(F)c(F)c1F	-8.3%	32.9%	-14.5%	3.2	0.6%	?
COc1ccc(/C=C2\SC(=O)N(CC(=O)Nc3cccc(C)c3)C2=O)cc1O	17.8µM*	?	8.8%	4.1	-21.9%	5.3%
COc1ccccc1N1CCN(C(=O)Nc2ccc([N+](=O)[O-])cc2)CC1	-6.3%	?	-3.0%	2.4	-1.9%	14.6µM*
Cc1ccc(NCCC(=O)c2cccs2)cc1	4.2%	-44.8%	2.6%	2.7	-11.6%	?
Cc1ccc2c(c1)cc(CN(Cc1ccc3c(c1)OCO3)C(=O)c1cnccn1)c1nnnn12	-1.6%	-8.5%	-48.6%	-8.4	-6.3%	-24.8%
COc1cccc(CN(Cc2ccco2)C(c2ccc(F)cc2)c2nnnn2C(C)(C)C)c1 (stereo not drawn)	2.82µM*	-3.4%	-32.6%	-2.7	16.1%	-6.9%
O=C(NC(=S)Nc1ccc(Br)cc1)C1CCCCC1	7.94µM*	5.01µM*	61.2%	-5.7	0.4%	8.2%
C=CCn1c(SCC(=O)Nc2ccc(-c3nc4ccc(C)cc4s3)cc2)nnc1-c1ccncc1	5.5%	8.1%	?	3.5	?	?
SMILES	Gal4-VP16 FLuc	RORgamma inh	BRCA1 expr up	Giardia kill	p53 reactivator	ELG1 repair inh
CC(C(=O)O)C1CCC2C3CC=C4CC(O)CC[C@@]4(C)C3CC[C@]12C (stereo partly drawn)	2.6%	-20.8%	nt	nt	nt	nt
COc1ccc(/C=N/NC(=S)SC)cc1OC	3.16µM*	1.58µM*	-30.8%	3.5	0.7%	13.3%
COc1ccc(OCC(=O)Nc2ccccc2-c2ccccc2)cc1	-13.2%	-16.9%	-20.5%	14.8	-3.0%	1.3%
Cc1nc(N2CCN(c3ccccc3O)CC2)c2c(-c3ccccc3)csc2n1	1.8%	?	-59.3%	10.9	-7.1%	18.3µM*
CCn1c(=S)[nH]c2c(c1=O)C(C)(C)Cc1ccccc1-2	3.55µM*	1µM*	2.2%	-29.5	-1.5%	5.1%
CCCn1nc(C(=O)NNC(=O)c2ccc(C)c(C)c2)c2ccccc2c1=O	nt	nt	-18.5%	10.2	-0.8%	?
CCOc1ccc(NC(=O)Nc2cccc(C(=O)O)c2)cc1	5.01µM*	5.01µM*	-91.6%	?	-13.0%	?
O=C(Cc1ccc(Br)cc1)N1CCCCCC1	21.2%	23.6%	10µM*	4.4	?	?
CC(C)(C)c1cn(-c2ccc(F)cc2)c(=S)[nH]1	10µM*	8.91µM*	-1.6%	0.6	-0.6%	1.4%
O=c1c(=Nc2ccccc2O)c(=O)c2ccccc12	?	-15.3%	11.2µM*	4.7	11.3%	?
O=c1oc2ccccc2cc1-c1cn2cc(Cc3ccc(Cl)cc3)sc2n1	nt	nt	-17.4%	nt	nt	nt
O=C(Cn1ncc2c([nH]c3ccccc32)c1=O)N1CCOCC1	-11.8%	6.7%	5.5%	-7.4	-4.5%	4.1%
O=C(NC(=S)NNC(=O)c1ccccc1[N+](=O)[O-])c1ccccc1	3.16µM*	4.47µM*	12.3%	14.5	?	4.3%
CCC(C)Sc1ccc([C@@H]2[C@H]3C(=O)N(C)C(=O)[C@H]3[C@]3(C(=O)OC)CCCN23)cc1 (stereo partly drawn)	nt	nt	-7.8%	-0.8	-2.4%	-9.9%
COc1cccc(N2CCN(C(=O)C3C4C=CC5(CN(Cc6ccccc6Cl)C(=O)C35)O4)CC2)c1 (stereo not drawn)	-10.2%	18.2%	-11.1%	9.6	0.2%	-8.8%
COc1ccc(-c2cc(C(=O)N3CCN(c4ncccn4)CC3)c3ccccc3n2)cc1	nt	nt	43.8%	-15.3	11.1%	15.8µM*
Cc1cccc(NC(=O)c2oc(=O)c3ccccc3c2-c2ccccc2)c1C	-12.4%	40.2%	-31.3%	5.9	-9.5%	-3.9%
CC(C)Nc1oc(-c2cccc3ccccc23)nc1C#N	26.8%	0.4%	14.1µM*	-3.3	9.5%	?
COC(=O)N=Nc1c(O)n(Cc2ccccc2)c2ccccc12	-0.5%	-5.0%	12.8%	-2.1	-2.0%	?
COc1ccc(CNCCc2ccc(Cl)cc2)cc1OCc1ccccc1	-24.7%[10 µM]	?	-22.8%	4.6	3.9%	14.6µM*

Screens from PubChem.
